Compound activity as filed in PubChem.
CYP2C19 activ: increases human CYP2C19 enzyme activity. P33261. recombinant CYP2C19, luciferin-H EGE luminescence; hits give high values; 0 = fully inhibited enzyme, 1 = untreated enzyme. activation factor at 5 µM. 96,000 tested, under 10 active. AID 1025;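 active = activation factor of at least 2 at 5 µM in the primary screen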;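 note: 0 = wells with 2.5 mM tranylcypromine and 1 = vehicle-only wells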
CYP2C9 act: activators of human CYP2C9. P11712. activation factor at 5 µM. recombinant CYP2C9, luciferin-H conversion, luminescence; hits give high values; factor 1 = untreated enzyme, 0 = blocked. 96,000 tested, 1.4% active;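 active = activation factor of 2 or more for CYP2C9 at a 5 µM dose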;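 note: 0 = sulfaphenazole-blocked wells and 1 = vehicle-only wells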
Target sequence (P11712 whole entry, looked up): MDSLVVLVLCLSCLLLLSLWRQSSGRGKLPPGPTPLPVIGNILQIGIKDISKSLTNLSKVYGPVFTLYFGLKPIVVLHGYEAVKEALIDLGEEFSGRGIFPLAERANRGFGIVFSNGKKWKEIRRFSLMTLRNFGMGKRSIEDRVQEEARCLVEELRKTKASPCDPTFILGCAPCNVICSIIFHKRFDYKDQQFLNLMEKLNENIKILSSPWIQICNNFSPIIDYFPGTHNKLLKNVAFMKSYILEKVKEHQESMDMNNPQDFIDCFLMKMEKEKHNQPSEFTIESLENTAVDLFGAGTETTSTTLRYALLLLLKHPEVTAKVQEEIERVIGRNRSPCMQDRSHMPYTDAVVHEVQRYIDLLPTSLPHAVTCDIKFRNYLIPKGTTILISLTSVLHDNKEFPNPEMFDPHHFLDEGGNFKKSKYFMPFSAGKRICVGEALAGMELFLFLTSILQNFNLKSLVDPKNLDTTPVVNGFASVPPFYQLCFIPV
CYP2C19 inhib: blocks human cytochrome P450 2C19; P33261; CYP2C19 Supersomes, luciferin-H EGE luminescence, 30 min; inhibition, % at 5 µM; 96,000 tested, 21% active;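 active = CYP2C19 inhibition above a set limit at 5 µM in the primary screen, cut at about 50% in these data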;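 note: plate controls were negative control wells for no effect and 2.5 mM tranylcypromine positive control for full effect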
PostGolgi yeast: growth inhibition of a yeast mutant, post-Golgi transport screen | post-Golgi transport phenotypic cell assay | inhibition, % at 10 µM | 98,000 tested, 0.9% active;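 note: yeast cells grown in 1536-well plates; yeast grown about 18 h at 30C before absorbance read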
PostGolgi ctrl: inhibits growth of the yeast control strain. efflux-deficient yeast background strain, growth absorbance A615, 16 h. inhibition, % at 10 µM. 98,000 tested, 5% active
CYP2C9 inhib: blocks human cytochrome P450 2C9. P11712. CYP2C9 Supersomes, luciferin-H conversion, luminescence. inhibition, % at 5 µM. 96,000 tested, 20% active. AID 777;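 active = blocking of liver enzyme CYP2C9 beyond about 50% at 5 µM, limit read from the data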
Numbers without * were called inactive; / = not tested or not shown. Sampled rows, rich in hits. Any-hit rate of the full collection: about 32%. Cut-off read from the data, not from the text of the source, unless noted: active = inhibition above about 30%; inactive = the rest.

SMILES | CYP2C19 activ | CYP2C9 act | CYP2C19 inhib | PostGolgi yeast | PostGolgi ctrl | CYP2C9 inhib
COc1ccc(C2NCCO2)cc1OC (configuration not stated) | 1 | 1 | 2.5 | -3.9 | -0.6 | -0.5
Cc1onc(-c2ccccc2)c1C(=O)Nc1cc(C(F)(F)F)ccc1N1CCOCC1 | 0.4 | 0.4 | 64.6* | 1.9 | 43.3* | 55.8*
CC(=O)c1c(C(C)=O)c(C)n(-c2ccc(N)cc2)c1C | 1.2 | 0.8 | -23.7 | -0.5 | -1.7 | 20.0
CCN(CC)CCNC(=O)C(C)c1nn(C)c(=O)c2ccccc12 (configuration not stated) | / | 1.1 | / | -5.6 | 19.6 | -6.8
COc1ccc(NC(=O)c2cccnc2N2CCCC2)cc1 | 1.1 | 0.1 | -5.1 | -2.3 | -3.7 | 94.1*
C=CCCC(=O)Nc1nc(C)c(-c2csc(Nc3cc(OC)ccc3OC)n2)s1 | 0.9 | 0.5 | 9.0 | 3.3 | 32.9* | 51.6*
CC1Cc2ccccc2N1Cc1nc2cc(C(F)(F)F)ccc2c(=O)[nH]1 (configuration not stated) | 0.6 | 0.5 | 42.7 | 8.5 | 5.5 | 50.9*
COc1ccccc1CNC(=O)c1oc2ccc(S(=O)(=O)N3CCCC3)cc2c1C | 0.5 | 0.3 | 47.4 | 0.7 | 31.0* | 72.8*
Cc1cc(-c2ccccc2)n2nc(C)c(C#N)c2n1 | 0.8 | 1 | 22.2 | 12.1 | 3.6 | 4.6
COc1ccc(S(=O)(=O)N(CC(C)C)CC(C)C)c2cccnc12 | 0.6 | 0.1 | 43.7 | 0.4 | 29.1 | 91.7*
COc1ccc(-c2noc(Cc3ccc(Cl)cc3)n2)cc1OC | 0.9 | 0.6 | 12.9 | 6.2 | 25.8 | 38.8
CCOc1ccc(C2C(C#N)=C(N)Oc3cc(C)n(CCN4CCOCC4)c(=O)c32)cc1OCC (configuration not stated) | 1.1 | 0.8 | -5.7 | 11.7 | 2.0 | 16.1
CC(=O)OCCN(CCOC(C)=O)c1c(C)[nH]c(=O)[nH]c1=O | 1 | 0.9 | -2.8 | -8.0 | 11.3 | 7.6
COc1cccc(C2C(C(=O)c3cc4cccc(OC)c4o3)=C(O)C(=O)N2c2cc(C)on2)c1OC (configuration not stated) | 0.9 | 0.1 | 10.2 | 9.8 | -2.7 | 85.2*
Cc1ccc(S(=O)(=O)N(C)CCCC(=O)N2CCOCC2)cc1 | 0.8 | 1.1 | 16.5 | -11.2 | -2.5 | -8.4
Cc1ccc2nc(NCC(=O)O)nc(-c3ccccc3)c2c1 | 1 | 0.9 | -2.0 | -2.9 | 5.0 | 11.7
COc1cccc(N(C(=O)CNC(=O)c2ccco2)C(C(=O)NC2CCCC2)c2ccncc2)c1 (configuration not stated) | 0.4 | 0.8 | 57.1* | -2.2 | -1.9 | 20.4
CN(CC(=O)Nc1ccc(Cl)cc1)CC(=O)Nc1cc(Cl)ccc1C#N | 0.4 | 1.2 | 62.9* | 1.4 | 39.4* | -23.5
Cc1ccc(NC(=O)COC(=O)CCC(=O)c2cccs2)cc1S(=O)(=O)N1CCOCC1 | 0.7 | 0.5 | 32.3 | -5.8 | -0.9 | 53.0*
Cc1cc(NC(=O)CC23CC4CC(C2)CC(CC(=O)Nc2cc(C)on2)(C4)C3)no1 | 0.9 | 0.9 | 14.1 | -3.0 | 23.6 | 11.3
Cc1ccc(OCC(O)CNC(=O)c2ccccc2C(=O)O)cc1 (configuration not stated) | 1 | 1 | 0.5 | 10.6 | 5.9 | 3.9
O=C(O)c1cccc(NC(=O)c2cccc(NC(=O)C3CCCO3)c2)c1 (configuration not stated) | 0.7 | 1.1 | 27.4 | -0.1 | 5.7 | -11.3
C=CCn1c(SCC(=O)N2CCc3ccccc3C2)nc2ccccc2c1=O | 0.3 | 0.1 | 74.0* | -6.3 | 48.5* | 94.7*
CCCCCn1c(SCC2CCCO2)nc2cc(C(=O)N3CCC(C(N)=O)CC3)ccc2c1=O (configuration not stated) | 0.6 | 0.5 | 38.6 | -4.2 | -2.5 | 53.4*
Brc1cnc(N2CCOCC2)nc1N1CCCCC1 | 0.4 | 0.7 | 58.3* | -6.2 | 13.7 | 32.0
SMILES | CYP2C19 activ | CYP2C9 act | CYP2C19 inhib | PostGolgi yeast | PostGolgi ctrl | CYP2C9 inhib
Cc1csc(NC(=O)CCn2c(=O)sc3ccccc32)n1 | 0.2 | 3.6* | 79.2* | -4.9 | 10.0 | -255.6
O=C(CSc1nc(Nc2ccccc2)nc(N2CCOCC2)n1)Nc1ccc2c(c1)OCCO2 | 0.4 | 0.4 | 61.1* | 11.4 | 14.2 | 60.4*
O=C(CN(c1ccccc1)S(=O)(=O)c1ccccc1[N+](=O)[O-])NN=C1CCCCCCC1 | 0.4 | 0.6 | 64.3* | -6.7 | 3.2 | 35.2
O=C(CSc1nc2ccccc2n1CC(=O)N1CCCC1)Nc1nccs1 | 0.7 | 0.6 | 27.7 | 3.2 | -5.6 | 36.5
COc1ccc2[nH]c(=O)c(CN(C(=O)c3cccnc3)c3ccccc3)cc2c1 | 0.8 | 0.6 | 15.9 | -11.4 | 5.8 | 35.4
CCOC(=O)Nc1cc(C)c(Cl)cc1OC | 0.7 | 1 | 27.7 | -3.1 | 38.2* | 2.4
CCOC(=O)N/N=C\c1ccc([N+](=O)[O-])o1 | 1 | 1 | -2.9 | -10.7 | -0.7 | 1.7
CC(C)(C)n1nnnc1C(c1ccncc1)N(Cc1ccccc1)Cc1ccco1 (configuration not stated) | 0.3 | 0.1 | 73.7* | 17.1 | 23.4 | 86.7*
Cc1ccccc1-n1c(Cn2c(=O)sc3ccccc32)nnc1SCC(=O)N1CCOCC1 | 1 | 1 | -3.4 | -3.1 | 0.0 | 3.2
COC(=O)C1=C(C)N(C)C(=O)NC1c1ccc(C)cc1 (configuration not stated) | 0.5 | 0.7 | 53.6* | 1.9 | 3.4 | 29.1
CSCCC(NS(=O)(=O)c1ccc(Cl)cc1)C(=O)OCC(=O)NC1CCCCC1 (configuration not stated) | 0.9 | 0.7 | 5.4 | -1.8 | 24.7 | 28.0
COc1ccccc1CNS(=O)(=O)c1c(C)noc1C | 0.6 | 0.8 | 42.9 | -3.1 | 2.2 | 23.3
CCOc1cc(/C=C2\N=C(SC)SC2=O)cc([N+](=O)[O-])c1OC(C)=O | 1 | 0.3 | -2.3 | -4.4 | 13.1 | 71.4*
N#C/C(=C\c1cc(Cl)ccc1O)C(=O)NC1CCCCC1 | 0.8 | 0.4 | 18.5 | 0.8 | 4.3 | 61.2*
Cc1c(Cl)cccc1NC(=O)Cn1cccc1 | 0.8 | 1 | 24.6 | 10.0 | 2.2 | -1.3
COc1ccc(C(=O)CSc2nnc(C3CC3)n2N)cc1 | 0.6 | 0.7 | 38.4 | -0.3 | 1.9 | 31.1
COc1ccc(OC)c2[nH]c(=O)c(CCNC(=O)c3cc4ccccc4o3)cc12 | 0.4 | 0.6 | 63.2* | -6.0 | 19.7 | 35.9
CCC(NS(=O)(=O)c1ccc(OC)cc1)C(=O)NCCC1=CCCCC1 (configuration not stated) | 0.7 | 0.7 | 31.1 | -9.7 | 10.9 | 33.8
O=C(CSc1nc(Nc2ccccc2)nc(N2CCOCC2)n1)N1CCCC1 | 1 | 0.8 | 3.5 | 17.1 | 8.3 | 24.7
CCN(CC)C(=O)CN(c1cc2c(cc1OC)oc1ccccc12)S(=O)(=O)c1ccc(C)cc1 | 0.8 | 0.9 | 15.1 | 5.6 | 15.0 | 13.5
CC(=O)n1c2ccccc2c2ccccc21 | 0.5 | 0.3 | 47.0 | 0.7 | 3.6 | 67.5*
O=C(O)c1cc(-c2ccccn2)n[nH]1 | 1.1 | 1.1 | -14.0 | 0.3 | -6.4 | -9.4
Cc1csc(NC(=O)c2cccc(S(=O)(=O)N3CCCCC3)c2)n1 | 0.7 | 0.8 | 26.4 | -8.4 | 13.8 | 24.4
O=C(NCc1nc2ccccc2[nH]1)c1cccs1 | 0.5 | 0.8 | 46.8 | -1.0 | 15.1 | 17.1
O=S(=O)(NCC(c1cccnc1)N1CCN(Cc2ccccc2)CC1)c1ccccc1 (configuration not stated) | / | / | / | 8.0 | 11.4 | /
CCSc1nnc(-c2cccs2)o1 | 1.1 | 1 | -5.6 | 4.5 | -8.0 | -1.1
